Experimental data as given in PubChem BioAssay.
For some assays here: Measured potencies and affinities stand elsewhere. Activity calls are given as the source filed them. No rule for the calls is given here.

The compounds below were run against Plasmodium falciparum protein kinase 6 (PK6, PF3D7_1337100) (UniProt Q8IDW1) (assay: PfPK6 kinase inhibitors, biochemical, TCAMS library (AID 1159586)). Conditions: recombinant PfPK6, Kinase-Glo ATP depletion luminescence.
Plasmodium falciparum protein kinase 6 (PK6, PF3D7_1337100), sequence (Q8IDW1 1-305): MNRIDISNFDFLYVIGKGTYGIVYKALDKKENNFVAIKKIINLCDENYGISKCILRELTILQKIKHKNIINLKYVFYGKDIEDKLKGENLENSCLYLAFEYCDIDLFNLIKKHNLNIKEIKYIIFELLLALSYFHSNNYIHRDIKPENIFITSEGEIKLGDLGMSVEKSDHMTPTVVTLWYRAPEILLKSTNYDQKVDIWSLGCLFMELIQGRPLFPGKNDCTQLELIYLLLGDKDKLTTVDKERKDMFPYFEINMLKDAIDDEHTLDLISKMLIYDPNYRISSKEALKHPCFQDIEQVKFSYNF

outcome, inactive:
COc1ccc2nccc([C@@H](O)CN3CCC(NC(=O)/C=C/c4cccc(NC(C)=O)c4)CC3)c2c1
c1ccc(-c2cc(NCc3cccc4ccccc34)c3[nH]ncc3n2)cc1
Cn1nc(-c2ccc(NC(=O)Nc3cc(C(F)(F)F)ccc3F)c(F)c2)c2cnc(NCCCn3ccnc3)nc21
COc1ccc2nccc(N3CCN(CCNCc4ccc5c(n4)NC(=O)CS5)CC3)c2c1
FC(F)(F)c1ccc2nc(-c3ccc(-c4cccc(CNCCc5ccncc5)c4)s3)[nH]c2c1
O=C(NCCCCN1CCC(c2ccc3c(c2OC(=O)c2ccc(NC(=O)c4ccc(Cl)cc4)cc2)CCCC3)CC1)c1ccc(NC(=O)c2ccc(Cl)cc2)cc1
NCCCCNc1cc(-c2ccnc(Nc3cccc(Cl)c3)n2)ccn1
CCCN1CCN(c2ccccc2NS(=O)(=O)c2ccc(C(=O)Nc3ccc(Cl)cc3)cc2)CC1
Cc1ccc(C(=O)Nc2ccc(Nc3ccnc4cc(-c5ccncc5)ccc34)cc2O)cc1
Cc1cc(NCCC(=O)NCc2cccc(F)c2)nc(NCCc2ccc(F)cc2)n1
Cc1ccc(Nc2nccc(NCC(O)c3cccc(C(F)(F)F)c3)n2)cc1 (stereo not given)
CC(C)NCc1ccc(-c2cccc(-c3nc4ccc(F)cc4[nH]3)c2)cc1
Cn1c2ccccc2c2c3ccccc3c(CNC(CO)(CO)CO)cc21
COc1ccc(CNCc2ccccc2)cc1-c1cccc(S(=O)(=O)NCCN2CCCC2)c1
CC(=O)Nc1nc(N)c2c(ccc3c2ccn3CC(C)C)n1
c1ccc2[nH]c(-c3ccc(-c4ccc(CN5CCN(c6ccncc6)CC5)cc4)cc3)nc2c1
O=C(NCc1cccc(CN2CCOCC2)c1)c1cc(Br)cc(N2CCN(c3ccncc3)CC2)c1
Cc1[nH]c(C)c(-c2ccc(-c3ccc(Cl)cc3)nc2)c(=O)c1Br
COCCn1c(-c2cccc(Cl)c2)nn(-c2ccc([N+](=O)[O-])cc2Cl)c1=S
O=C(Cn1c(CCc2cccc(F)c2F)cc(=O)c2ccccc21)N(Cc1ccc(-c2ccc(C(F)(F)F)cc2)cc1)C1CCN(CCO)CC1
COc1ccccc1NC(=O)CSc1nc2cccnc2n1-c1ccccc1OC
CC(C)N(Cc1cnc(N)c(C#N)n1)c1ccc(Cl)c(Cl)c1
c1cc(CNc2ncc(-c3ccsc3)c(-c3nccs3)n2)ccn1
Cc1ccccc1C1CCN(C2CCC(NC(=O)/C=C/c3ccccc3C(F)(F)F)CC2)CC1 (stereo not given)
FC(F)(F)c1ccc2nc(-c3ccc(-c4ccc(CNCC5CCCO5)cc4)cc3)[nH]c2c1 (stereo not given)

The compounds below were run against Protein kinase 7 (PK7), Plasmodium falciparum 3D7 (PF3D7_0213400) (UniProt Q7YTF7) (assay: inhibition of Plasmodium PK7 catalytic activity – biochemical, TCAMS antimalarial set, Kinase-Glo luminescence (AID 1159587)). Conditions: recombinant PfPK7, Kinase-Glo ATP depletion luminescence.
Protein kinase 7 (PK7), Plasmodium falciparum 3D7 (PF3D7_0213400), sequence (Q7YTF7 1-343): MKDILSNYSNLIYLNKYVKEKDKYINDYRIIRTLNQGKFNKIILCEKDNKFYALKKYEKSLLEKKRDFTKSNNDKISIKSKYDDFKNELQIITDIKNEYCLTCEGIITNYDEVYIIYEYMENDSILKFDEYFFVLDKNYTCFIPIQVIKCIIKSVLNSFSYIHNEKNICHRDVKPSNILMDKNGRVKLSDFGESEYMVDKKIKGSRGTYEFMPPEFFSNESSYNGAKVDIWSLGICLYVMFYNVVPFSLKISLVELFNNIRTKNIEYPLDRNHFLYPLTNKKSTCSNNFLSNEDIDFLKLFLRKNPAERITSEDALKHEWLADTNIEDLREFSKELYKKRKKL

outcome, inactive:
CCN1CCC(N(Cc2ccc(-c3ccc(Cl)cc3)cc2)C(=O)Cn2c(CCc3cccc(F)c3F)cc(=O)c3ccccc32)CC1
O=C(c1ccc(Cl)cc1)C1CCCN(C2CCN(CCc3ccccc3)CC2)C1 (stereo not given)
N#Cc1ccc2c(c1)CCN(CCC1CCC(NC(=O)c3cc4cccc([N+](=O)[O-])c4[nH]3)CC1)C2 (stereo not given)
CCCCNC(=O)C(C)NC(=O)c1ccc(O)c(-c2ccc(Cl)c(Cl)c2)c1 (stereo not given)
CCN(CC)CCOc1ccc(C(O)(C#CC(O)(c2ccc(Br)cc2)c2ccc(OCCN(CC)CC)cc2)c2ccc(Br)cc2)cc1 (stereo not given)
CC(=O)c1ccc(Nc2c(C(N)=O)cnc3cc(-c4c(C)noc4C)ccc23)cc1
O=C(/C=C/c1c[nH]c2ccccc12)NCCCCCN1CCC(c2c[nH]c3ccccc23)CC1
CN1CCCC1CCNCc1ccc(-c2ccc(CNCCc3ccccc3)cn2)cc1 (stereo not given)
NC1=NC(c2ccccc2)(c2ccccc2)C(=O)N1Cc1ccc(-c2cccnc2)cc1
CCCCCCNC(=O)C1Cc2c([nH]c3ccc(C)cc23)C2(CCN(Cc3ccccc3)CC2)N1 (stereo not given)
Cc1ccc2nc(C)cc(NN=CC=Cc3ccccc3)c2c1
CCOc1c(CNCCCNc2cc(=O)c3ccccc3[nH]2)cc(I)cc1OC
CC(=O)CSC(C=Cc1ccc(N(C)C)cc1)=Nc1ccccc1
N#Cc1ccc(N(CCOc2ccc3c(c2)CCC(=O)N3)Cc2ccccc2C(F)(F)F)cc1C(F)(F)F
COc1ccccc1CC1CCCN(C2CCC(NC(=O)c3cc4ccccc4[nH]3)CC2)C1 (stereo not given)
COc1ccc2nccc([C@@H](O)CN3CCC(NC(=O)/C=C/c4cccc(NC(C)=O)c4)CC3)c2c1
c1ccc(-c2cc(NCc3cccc4ccccc34)c3[nH]ncc3n2)cc1
Cn1nc(-c2ccc(NC(=O)Nc3cc(C(F)(F)F)ccc3F)c(F)c2)c2cnc(NCCCn3ccnc3)nc21
COc1ccc2nccc(N3CCN(CCNCc4ccc5c(n4)NC(=O)CS5)CC3)c2c1
FC(F)(F)c1ccc2nc(-c3ccc(-c4cccc(CNCCc5ccncc5)c4)s3)[nH]c2c1
O=C(NCCCCN1CCC(c2ccc3c(c2OC(=O)c2ccc(NC(=O)c4ccc(Cl)cc4)cc2)CCCC3)CC1)c1ccc(NC(=O)c2ccc(Cl)cc2)cc1
NCCCCNc1cc(-c2ccnc(Nc3cccc(Cl)c3)n2)ccn1
CCCN1CCN(c2ccccc2NS(=O)(=O)c2ccc(C(=O)Nc3ccc(Cl)cc3)cc2)CC1
Cc1ccc(C(=O)Nc2ccc(Nc3ccnc4cc(-c5ccncc5)ccc34)cc2O)cc1
Cc1cc(NCCC(=O)NCc2cccc(F)c2)nc(NCCc2ccc(F)cc2)n1
Cc1ccc(Nc2nccc(NCC(O)c3cccc(C(F)(F)F)c3)n2)cc1 (stereo not given)
CC(C)NCc1ccc(-c2cccc(-c3nc4ccc(F)cc4[nH]3)c2)cc1
Cn1c2ccccc2c2c3ccccc3c(CNC(CO)(CO)CO)cc21
COc1ccc(CNCc2ccccc2)cc1-c1cccc(S(=O)(=O)NCCN2CCCC2)c1
CC(=O)Nc1nc(N)c2c(ccc3c2ccn3CC(C)C)n1
c1ccc2[nH]c(-c3ccc(-c4ccc(CN5CCN(c6ccncc6)CC5)cc4)cc3)nc2c1
O=C(NCc1cccc(CN2CCOCC2)c1)c1cc(Br)cc(N2CCN(c3ccncc3)CC2)c1
Cc1[nH]c(C)c(-c2ccc(-c3ccc(Cl)cc3)nc2)c(=O)c1Br
COCCn1c(-c2cccc(Cl)c2)nn(-c2ccc([N+](=O)[O-])cc2Cl)c1=S
O=C(Cn1c(CCc2cccc(F)c2F)cc(=O)c2ccccc21)N(Cc1ccc(-c2ccc(C(F)(F)F)cc2)cc1)C1CCN(CCO)CC1
COc1ccccc1NC(=O)CSc1nc2cccnc2n1-c1ccccc1OC
CC(C)N(Cc1cnc(N)c(C#N)n1)c1ccc(Cl)c(Cl)c1
c1cc(CNc2ncc(-c3ccsc3)c(-c3nccs3)n2)ccn1
Cc1ccccc1C1CCN(C2CCC(NC(=O)/C=C/c3ccccc3C(F)(F)F)CC2)CC1 (stereo not given)
FC(F)(F)c1ccc2nc(-c3ccc(-c4ccc(CNCC5CCCO5)cc4)cc3)[nH]c2c1 (stereo not given)
